In PubChem BioAssay AID488969 (Vanderbilt High Throughput Screening Facility, 2010):
The full ranking holds about 110,000 compounds; the median of “z-score” is about -0.1, and the highest 2% start at about 2. The full list was thinned out, with the highest values kept by preference. Activity calls are given as the source filed them.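 Rule for the calls: active = z-score in the third read window above 3 or below -3; inactive = the rest.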

The compounds below were run against Metabotropic glutamate receptor 8 (Rattus norvegicus) (UniProt P70579) (assay: rat mGluR8 modulators via GIRK flux, primary screen, cell-based, thallium flux, HTS (AID 488969)). Conditions: HEK293 rat mGluR8, GIRK (G protein-gated inwardly rectifying potassium channel) thallium flux, FluoZin2; at 10 µM; stronger effect = higher value; submaximal glutamate (EC20) added with thallium.
Sequence of Metabotropic glutamate receptor 8 (Rattus norvegicus) (P70579 whole entry, looked up): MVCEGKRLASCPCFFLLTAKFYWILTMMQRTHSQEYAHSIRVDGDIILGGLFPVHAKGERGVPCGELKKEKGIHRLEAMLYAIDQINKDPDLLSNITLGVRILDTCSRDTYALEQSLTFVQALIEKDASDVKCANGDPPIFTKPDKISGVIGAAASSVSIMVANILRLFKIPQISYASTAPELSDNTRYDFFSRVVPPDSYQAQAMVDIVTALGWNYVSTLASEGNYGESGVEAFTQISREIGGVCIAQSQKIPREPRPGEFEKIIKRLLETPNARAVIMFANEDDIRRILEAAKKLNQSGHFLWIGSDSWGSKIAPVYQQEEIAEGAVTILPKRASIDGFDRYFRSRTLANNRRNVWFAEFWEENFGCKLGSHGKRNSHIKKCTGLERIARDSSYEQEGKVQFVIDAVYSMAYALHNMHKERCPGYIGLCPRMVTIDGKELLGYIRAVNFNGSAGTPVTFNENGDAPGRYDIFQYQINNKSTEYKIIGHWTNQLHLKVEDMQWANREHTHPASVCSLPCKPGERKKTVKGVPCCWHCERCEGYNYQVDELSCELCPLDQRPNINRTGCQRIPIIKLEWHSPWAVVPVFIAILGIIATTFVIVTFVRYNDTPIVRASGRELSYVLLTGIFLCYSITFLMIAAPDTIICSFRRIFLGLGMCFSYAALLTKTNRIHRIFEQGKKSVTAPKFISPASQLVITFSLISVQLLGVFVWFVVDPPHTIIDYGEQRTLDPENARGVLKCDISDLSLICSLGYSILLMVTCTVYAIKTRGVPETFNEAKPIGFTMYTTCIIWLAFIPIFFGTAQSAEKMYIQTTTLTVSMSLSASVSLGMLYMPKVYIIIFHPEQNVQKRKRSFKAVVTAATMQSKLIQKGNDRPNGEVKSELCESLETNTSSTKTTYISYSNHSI
Work on `CN(C)c1nc(Oc2ccc(N)cc2)nc(N(C)C)n1` yielded a z-score of 0.322. `O=C1CCCC2=C1C(c1ccncc1)c1c(nc(SCc3ccccc3)[nH]c1=O)N2` (centres undefined) was tested, and the z-score was -1.55. For `Cc1sc2ncnc(N=Nc3c(O)[nH]c4ccccc34)c2c1C`, the z-score was -0.0288. `Cn1nnc2cc(NC(=O)N3CCN(c4ccccn4)CC3)ccc21` was tested, and the z-score was 0.387. In the case of `O=C(COC(=O)c1cccnc1Nc1cccc(C(F)(F)F)c1)NC1CCS(=O)(=O)C1` (centres undefined), the z-score is reported as -0.275. `O=C(Nc1ccccc1)c1sc(Cl)nc1-c1ccccc1` showed a z-score of -0.405. In the case of `CCCOc1ccc(CSc2nc3ccccc3[nH]2)cc1`, the z-score is reported as 1.22. With `OC(COc1ccc(OCc2ccccc2)cc1)CN1CCOCC1` (centres undefined) the z-score was -0.0779. Compound `O=C(NNC(=S)NC1CCCCC1)c1sc2ccccc2c1Cl` has a z-score of -0.163. `CC(Nc1nc(N2CCCCC2)nc2ccccc12)c1ccccc1` (centres undefined) gave a z-score of -2.21. `CCSc1nnc(NC(=O)CC)s1` was tested, and the z-score was 5.27 (active). In the case of `CC1CN(C(=S)NC(=O)c2ccc([N+](=O)[O-])cc2)CC(C)O1` (centres undefined), the z-score is reported as 0.605. `CC(C)(C)Nc1nc(NN)nc(NC(C)(C)C)n1` gave a z-score of -0.766. Work on `Clc1ccc(-c2n[nH]c3c2CCC3)c(Cl)c1` yielded a z-score of 0.0993. `Cc1cccc(NC(=S)N/N=C/c2c[nH]c3ccccc23)c1` showed a z-score of -0.0914. Compound `CCc1ccccc1NC(=O)C(C#N)Cc1cccnc1` (centres undefined) has a z-score of 0.345. Work on `Cc1cc(CC(C)C)n(-c2nc3ccccc3c(=O)n2OCc2ccccc2)n1` yielded a z-score of 0.802. For `Cc1ccc(OC(=S)Nc2ccccc2)c(C)c1`, the z-score was 3.2 (active). Work on `Cc1ccc(Cl)cc1NC(=O)CSC(N)=O` yielded a z-score of 0.476. With `Cc1nc2c(C)cccc2cc1C(=O)N/N=C/c1cccnc1` the z-score was -0.392. Work on `O=C(NCCc1c[nH]c2ccccc12)c1cc2sccc2n1Cc1ccccc1` yielded a z-score of -0.216. With `CSc1cccc(NC(=O)CN(c2ccccc2)S(=O)(=O)N(C)C)c1` the z-score was 3.6 (active). With `Cc1ccc(-c2cnc(NC(=O)CCC(=O)N3CCCCC3)n2C)cc1` the z-score was 4.3 (active). For `CCC(=O)Nc1nc2ccc3nc(C)sc3c2s1`, the z-score was 3.6 (active). For `COc1ccc(-c2oc3ncnc(NCCN4CCOCC4)c3c2-c2ccc(OC)cc2)cc1`, the z-score was -0.338. In the case of `CCCCn1c(-c2csc(CC)c2)n[nH]c1=S`, the z-score is reported as 2.15. `Cc1ccc(SCc2cc(-c3ccc(Cl)cc3)on2)cc1` was tested, and the z-score was 0.048. In the case of `Cc1ccc(CCSc2ccc(C(C)C)cc2)cn1`, the z-score is reported as -0.399. `CCn1c(NC(=O)c2ccc(F)cc2)c2ccccc2nc1=O` gave a z-score of 0.0383. `Cc1nn(CC(=O)NCc2cccc3ccccc23)c(=O)c2ccccc12` gave a z-score of -0.0519. `CCN(CC)S(=O)(=O)c1ccc2nnn(OCC(=O)Nc3cccc(C#N)c3)c2c1` showed a z-score of -0.793. With `O=C(C(=O)N1CCCc2ccccc21)c1c[nH]c2ccccc12` the z-score was 0.104. `CC(C)C(c1nnnn1C1CCCC1)N(C)C1CCCCC1` (centres undefined) gave a z-score of -0.559. `C=CCn1c(SCc2ccccc2)nc(O)cc1=O` gave a z-score of 2.19. With `Cc1sc2nc(C(C)C)nc(SCC(=O)NCc3ccco3)c2c1C` the z-score was 17 (active). `CCOc1ccc(C(F)(F)F)cc1NC(=O)COc1ccc(C(F)(F)F)cc1[N+](=O)[O-]` showed a z-score of -0.107. `c1cncc(C(c2nnnn2C2CCCC2)N2CCN(Cc3ccc4c(c3)OCO4)CC2)c1` (centres undefined) was tested, and the z-score was 0.0897. In the case of `O=C(Oc1cccc2cccnc12)c1cccs1`, the z-score is reported as -0.532. In the case of `O=C(CN1C(=O)/C(=C/c2ccccc2F)Oc2ccccc21)N1CCN(c2ccccn2)CC1`, the z-score is reported as 6.44 (active). `CCc1nc(Nc2ccc(OC)c(OC)c2)c2nnn(Cc3ccccc3Cl)c2n1` was tested, and the z-score was 0.049. In the case of `COc1ccc(NC(=O)C23CCC(C)(C(=O)O2)C3(C)C)cc1` (centres undefined), the z-score is reported as 0.0605. `CC(=O)N(c1nc(CCl)cs1)c1c(C)cc(C)cc1C` gave a z-score of 1.43. Work on `CCC(=O)Nc1ccc(NC(=S)Nc2ccccc2)cc1` yielded a z-score of -0.362. Work on `C=CCNC(=O)NC(=O)COC(=O)CCCSc1nc2ccccc2[nH]1` yielded a z-score of -0.828. For `CCC1=NN(C(=O)c2cccc(Br)c2)C(O)(c2ccc(Br)cc2)C1` (centres undefined), the z-score was 3.84 (active). Work on `COc1cc(NC(=O)COc2cccc(OC)c2)cc(OC)c1` yielded a z-score of 0.638. `CC(C)c1cc(-c2n[nH]c(=S)n2Cc2ccccc2)cs1` gave a z-score of 1.35. Compound `CCCSc1nnc(-c2cnn(-c3ccccc3)c2-n2cccc2)n1C` has a z-score of -0.0552. Compound `COc1ccc(/C=N/OCC(=O)N(Cc2ccc(OC)cc2)c2ccccc2C(=O)O)cc1` has a z-score of -0.615. For `Cc1nnc(SCc2nc(N)nc(Nc3ccccc3)n2)s1`, the z-score was -0.209. `COc1ccc(C(=O)Nn2cnnc2)cc1` was tested, and the z-score was -0.00169. Work on `Fc1ccccc1N1CCN(CCCNc2ccc3nncn3n2)CC1` yielded a z-score of 0.731. For `Cc1ccc(C(=O)N/C(=C/c2ccco2)C(=O)Nc2cccc(C)c2)cc1`, the z-score was -0.287. `Cc1ccc2c(c1)C1CCCC3C1N2CC(=O)N3Cc1ccccc1` (centres undefined) gave a z-score of -0.338. `Cc1ccc(C)c(-n2cc(-c3ccc(Cl)cc3)nc2SCC(=O)NC2CCS(=O)(=O)C2)c1` (centres undefined) was tested, and the z-score was -0.524. `CC(C)C(NC(=O)c1ccccc1NC(=O)c1ccco1)C(=O)O` (centres undefined) was tested, and the z-score was -0.744. With `CCOc1ccc(-n2c(SCc3nc(-c4cccs4)no3)nnc2-c2ccncc2)cc1` the z-score was 7.31 (active). Compound `Cc1nn(C(C)C(=O)O)c(=O)c2c1sc1ccccc12` (centres undefined) has a z-score of -0.395. `CNC(=O)c1ccc(Oc2ccc(C(=O)NC)cc2)cc1` gave a z-score of -0.0105. In the case of `O=C(CN1C(=O)c2ccccc2C1=O)Nc1ccc2c(c1)OCO2`, the z-score is reported as -0.335. In the case of `Cc1c(/C=N/NC(N)=O)c2ccccn2c1C(=O)c1ccc(F)cc1`, the z-score is reported as -0.327. Work on `CCCCCn1ccc(=N)cc1` yielded a z-score of 1.99. Work on `CCCn1c(=N)n(CC(O)c2ccco2)c2ccccc21` (centres undefined) yielded a z-score of 0.907. For `Cc1ccccc1N=Nc1ccc(O)c2ncccc12`, the z-score was 4.67 (active). In the case of `COCCSc1nnc(NC(=O)Cc2cccs2)s1`, the z-score is reported as 0.124. `CCOC(=O)C1=C(C)NC(=O)NC1c1ccc(Br)o1` (centres undefined) gave a z-score of 2.92. `NC(=O)COC(=O)c1cc(S(=O)(=O)N2CCOCC2)ccc1N1CCCCC1` showed a z-score of -0.0501. Work on `CCNCCNC(=O)c1c(O)c2ccccc2n(CC)c1=O` yielded a z-score of -0.289. Compound `Cc1cccc2sc(NC(=O)CSCc3ccccc3)nc12` has a z-score of 0.801. `CC(=O)C1CCN(Cc2ccccc2)CC1` was tested, and the z-score was -0.262. `CCOC(=O)C1CCN(C(=O)NC23CC4CC(CC(C4)C2)C3)CC1` was tested, and the z-score was 3.31 (active). `CCCCn1c(CN2CCN(c3ccc(F)cc3)CC2)nc2c1c(=O)n(C)c(=O)n2C` showed a z-score of -0.751. In the case of `CCOC(=O)Cc1csc(NC(=O)c2ccncc2)n1`, the z-score is reported as -0.235. In the case of `CCN=c1scc(-c2ccco2)n1/N=C/c1ccc(O)cc1`, the z-score is reported as 6.24 (active). Compound `CCOc1ccc2c(c1)-c1c(ssc1=S)C(C)(C)N2C` has a z-score of -0.11. `Cc1ccc(NC(=O)c2ccc3nc[nH]c3c2)cc1C` gave a z-score of 0.551. `O=C(Oc1ccnc2cc(Cl)ccc12)N1CCOCC1` gave a z-score of -0.719. For `COc1ccc(OC(C)C(=O)N2CCC(C)CC2)cc1` (centres undefined), the z-score was 0.926. `Cc1cccc(NC(=O)CN(c2ccc(C(C)C)cc2)S(=O)(=O)c2c(C)nn(C)c2C)n1` showed a z-score of 2.21. In the case of `Cc1ccc(OCC(=O)N/N=C/c2cccn2C)cc1`, the z-score is reported as 1.01. `COc1cc(-c2cc3nc(C)c(C)c(=O)n3[nH]2)cc(OC)c1OC` was tested, and the z-score was 2.19. With `CCCCOc1ccc(C(=O)OC2CC(C)N(C)CC2C)cc1` (centres undefined) the z-score was 3.48 (active). For `O=C(Cc1ccccc1)NC(=S)Nc1cccc(C(F)(F)F)c1`, the z-score was 4.01 (active). `CCOC(=O)c1ccccc1NC1c2ccccc2C(=O)N1C1CCN(C(=O)OCC)CC1` (centres undefined) showed a z-score of -0.69. In the case of `COc1ccc(-c2cc(C(F)(F)F)c(C#N)c(SCC(=O)Nc3nc(C)co3)n2)cc1`, the z-score is reported as -0.185. For `CC(=O)Nc1ccc(NC(=S)NC(=O)c2ccc([N+](=O)[O-])cc2)cc1`, the z-score was -0.11. For `CC(C)NC(=S)N=Nc1c(O)[nH]c2ccc(C(C)C)cc12`, the z-score was 0.589. Compound `CCn1c(CSc2nc3ccccc3s2)n[nH]c1=S` has a z-score of 0.155. `CC(C)(C)c1ccc(OCC(=O)NNC(=O)CCc2ccccc2)cc1` showed a z-score of 0.639. `COc1cc(CNCC(O)c2ccccc2)ccc1OCc1ccc(Cl)nc1` (centres undefined) showed a z-score of 1.26. `COC(=O)c1ccc(CSc2n[nH]c(C)n2)o1` gave a z-score of -0.0591. For `CCOc1cc(C)c(Cl)cc1S(=O)(=O)NCc1ccc2c(c1)OCO2`, the z-score was -0.837. For `O=C(NC(=S)Nc1ccc(Br)cn1)c1cncc(Br)c1`, the z-score was 0.371. `Cc1ccc(Cn2ncc3c(NCCCN4CCOCC4)ncnc32)cc1` showed a z-score of -0.227. For `C/C(=N\NC(=O)c1cccc(N/N=C(\C)c2ccccc2)c1)c1ccccc1`, the z-score was -0.529. With `CCN(CC)S(=O)(=O)c1ccc(N2CCOCC2)c(NC(=O)Cc2ccccc2)c1` the z-score was -0.339. `Nc1cc(=O)[nH]c(=O)n1Cc1ccco1` was tested, and the z-score was 0.299. `CCOC(=O)c1[nH]c(C)c(/C(O)=C2\C(=O)C(=O)N(CCCN(C)C)C2c2cccnc2)c1C` (centres undefined) was tested, and the z-score was -0.333. With `O=C(Nc1ccccc1)Nc1nccs1` the z-score was 1.3. `CC(C(=O)Nc1sc2c(c1C(=O)NCC1CCCO1)CCC2)N1C(=O)c2ccccc2C1=O` (centres undefined) showed a z-score of -1. `Cc1ccc(C(=O)NNC(=S)NC(=O)COc2ccccc2)cc1` was tested, and the z-score was 6.25 (active). In the case of `O=C(Cn1nc(Cc2ccncc2)c2ccccc2c1=O)N1CCN(C(=O)c2ccco2)CC1`, the z-score is reported as 3.76 (active). For `CCN(CC)c1ccc(NC(=O)CSc2nc3ccccc3c(=O)[nH]2)cc1`, the z-score was -0.106. `N#Cc1c(/N=C/c2cc3ccccc3s2)sc2c1CCC2` gave a z-score of -0.0332. `Cc1cccc(OCCSc2nc3c([nH]2)c(=N)ncn3Cc2ccccc2)c1` gave a z-score of -0.0916. In the case of `CCSc1nnc(NC(=O)c2ccc3ccccc3n2)s1`, the z-score is reported as 11.8 (active). With `S=c1[nH]nc(-c2ccco2)n1/N=C/c1cccc(Cl)c1Cl` the z-score was 5.73 (active). With `NC(=S)N/N=C/c1ccc(-c2ccc(Cl)c(Cl)c2)o1` the z-score was 0.653. For `CCCCSc1nc2ccccc2n1CC(=O)O`, the z-score was -0.412.
